Common to all, as to settings: concentration: 1 μM, replicates: in singlicate; n = 1
In experiment [1] the test system is T1, PKAC-alpha.
T1 construct: gene PRKACA

Experiment [2] has as its system T2, PKAC-beta.
T2 construct: gene PRKACB

For experiment [3], the system named is PKMYT1.
Experiment [4] relates to PKN1.
The subject of experiment [5] is PKN2.
In experiment [6] the test system is PLK1.
For experiment [7], the system named is PLK2.
The test system of experiment [8] is PLK3.
The test system of experiment [9] is PLK4.
The test system of experiment [10] is PRKCD.
Experiment [11] has as its system PRKCE.
For experiment [12], the system named is PRKCH.
Experiment [13] concerns PRKCI.
Experiment [14] has as its system PRKCQ.
The test system of experiment [15] is PRKD1.
For experiment [16], the system named is PRKD2.
Experiment [17] relates to PRKD3.
In experiment [18] the test system is PRKG1.
For experiment [19], the system named is PRKG2.
Experiment [20] has as its system T3, PRKR.
T3 construct: gene EIF2AK2
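Further: KINOMEscan kinase panel screen.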

For the compound `Cl.c1ccc(Cn2cnc3cc(Nc4ncnc5ccccc45)ccc32)cc1` [GW272142], the “%Inh” value in experiment [1], in experiment [2], in experiment [3], in [4], in experiment [5] and in experiment [6] was 0% throughout. The “%Inh” value in experiment [7] is listed as 0%; in experiment [8], 0%; in [9], 0%; in [10], 0%; in experiment [11] it was 4%; in experiment [12] it was 0%. In addition, the “%Inh” value turned out to be 0% in experiment [13]; 0% in [14]; 0% in [15]; 1% in experiment [16]; 0% in [17]; 0% in experiment [18]. Also, the “%Inh” value in [19] and in [20] was 0% in each case.

For `Cn1c(=O)c(F)c(Nc2ccc(I)cc2F)c2c(=O)n(OC[C@H](O)CO)cnc21`, the “%Inh” value in experiment [1] worked out at 10%; in experiment [2], 35%; in [3], 0%; in [4], 0%; in [5], 0%; in experiment [6], 14%. The “%Inh” value was 0% in experiment [7]; 0% in experiment [8]; 4% in experiment [9]; 4% in [10]; 0% in experiment [11]; 0% in [12]. The “%Inh” value in experiment [13] amounted to 34%; in experiment [14], 6%; in [15], 0%; in experiment [16], 0%; in experiment [17] it was 0%; in experiment [18], 8%. The “%Inh” value in experiment [19] amounted to 7%; in experiment [20], 0%.

As to `Nc1nc(N)c2nc(-c3ccccc3)[nH]c2n1` [SKF-12778], the “%Inh” value in experiment [1] was 7%; in experiment [2], 9%; in [3], 2%; in experiment [4], 43%; in experiment [5] it was 23%; in experiment [6], 0%. The “%Inh” value in experiment [7] was 0%; in experiment [8], 0%; in experiment [9], 0%; in experiment [10], 11%; in experiment [11] it was 4%; in experiment [12] it was 0%. The “%Inh” value was determined as 36% in experiment [13]; 40% in experiment [14]; 40% in experiment [15]; 9% in experiment [16]; 0% in experiment [17]; 12% in [18]. The “%Inh” value in [19] and in experiment [20] was 0% throughout.

On to `FC(F)(F)c1ccc(-c2ncn(CCCN3CCOCC3)c2-c2ccncc2)cc1` [SB-217780], for which the “%Inh” value is listed as 0% in experiment [1]; 10% in [2]; 0% in experiment [3]; 43% in experiment [4]; 48% in experiment [5]; 5% in experiment [6]. Besides, the “%Inh” value in [7] was 0%; in [8], 0%; in experiment [9], 3%; in [10] it was 87%; in experiment [11] it was 35%; in [12] it was 0%. Further, the “%Inh” value is 19% in [13]; 30% in [14]; 0% in experiment [15]; 0% in [16]; 0% in experiment [17]; 29% in [18]. Also, the “%Inh” value is 25% in [19] and 0% in experiment [20].

For `CN(C)c1cc(-c2ccc3c(N)n[nH]c3c2)nc(N)n1` [GSK2219329], the “%Inh” value in experiment [1] came out at 32%; in [2] it was 0%; in experiment [3], 0%; in experiment [4], 0%; in [5] it was 0%; in experiment [6] it was 0%. Besides, the “%Inh” value in [7] was determined as 0%; in experiment [8] it was 0%; in experiment [9], 0%; in [10], 0%; in experiment [11], 0%; in experiment [12], 14%. Further, the “%Inh” value in experiment [13] came to 17%; in experiment [14], 0%; in experiment [15], 0%; in experiment [16], 0%; in experiment [17], 0%; in experiment [18], 1%. Further, the “%Inh” value is listed as 1% in experiment [19] and 5% in experiment [20].

Take `CCS(=O)c1ccc(-c2coc3ccc(-c4nnc(C)o4)cc23)cc1` (stereo not shown): the “%Inh” value in experiment [1] came out at 0%; in [2], 18%; in [3] it was 0%; in experiment [4], 0%; in experiment [5], 16%; in experiment [6] it was 0%. Also, the “%Inh” value in [7] was determined as 0%; in experiment [8], 14%; in experiment [9], 5%; in [10], 4%; in experiment [11], 0%; in [12], 0%. Further, the “%Inh” value in experiment [13] is given as 0%; in experiment [14], 14%; in experiment [15] it was 0%; in experiment [16], 0%; in experiment [17], 0%; in experiment [18], 21%. For the same compound, the “%Inh” value in experiment [19] amounted to 9%; in experiment [20] it was 0%.

Regarding `O=C(NCc1cccs1)c1cc(C(=O)c2c(Cl)cccc2Cl)c[nH]1` [GW823670], the “%Inh” value in experiment [1] was found to be 6%; in [2], 3%; in experiment [3], 0%; in [4] it was 0%; in [5], 0%; in [6], 0%. Moreover, the “%Inh” value in experiment [7] was determined as 0%; in [8] it was 0%; in [9] it was 0%; in [10], 0%; in [11], 9%; in [12] it was 0%. Moreover, the “%Inh” value in [13] is 0%; in experiment [14], 0%; in [15], 35%; in [16], 3%; in [17] it was 13%; in experiment [18], 0%. Moreover, the “%Inh” value in experiment [19] and in experiment [20] was 0% throughout.

Turning to `COc1cc2ncn(-c3cc(OCc4ccc(S(C)(=O)=O)cc4)c(C(N)=O)s3)c2cc1OC` [GW869979], the “%Inh” value in experiment [1] stood at 0%; in [2], 0%; in experiment [3], 0%; in experiment [4], 8%; in experiment [5], 0%; in [6], 98.3%. In addition, the “%Inh” value is reported as 98.9% in [7]; 92.3% in experiment [8]; 3% in [9]; 0% in experiment [10]; 20% in experiment [11]; 0% in experiment [12]. The “%Inh” value in experiment [13] is 12%; in experiment [14], 0%; in experiment [15] it was 0%; in [16] it was 0%; in experiment [17], 18%; in experiment [18], 0%. Moreover, the “%Inh” value in [19] and in [20] was 0% each time.

Take `COc1ccc(-c2cc3c(C)nc(N)nc3n([C@H]3CC[C@H](O)CC3)c2=O)cn1`: the “%Inh” value in experiment [1] worked out at 0%; in [2], 0%; in experiment [3] it was 32%; in [4] it was 0%; in experiment [5], 10%; in [6], 0%. Besides, the “%Inh” value in [7] worked out at 0%; in experiment [8], 0%; in experiment [9], 0%; in experiment [10] it was 0%; in experiment [11] it was 36%; in experiment [12] it was 0%. Moreover, the “%Inh” value is listed as 0% in experiment [13]; 0% in [14]; 3% in experiment [15]; 0% in [16]; 0% in experiment [17]; 0% in experiment [18]. The “%Inh” value in experiment [19] and in experiment [20] was 0% throughout.

Regarding `CCc1nc(-c2cccc(C)c2)c(-c2ccncc2)s1`, the “%Inh” value was 0% in [1]; 7% in experiment [2]; 8% in [3]; 6% in [4]; 0% in experiment [5]; 0% in experiment [6]. Moreover, the “%Inh” value worked out at 0% in [7]; 14% in [8]; 0% in experiment [9]; 0% in [10]; 0% in experiment [11]; 0% in experiment [12]. Moreover, the “%Inh” value in experiment [13] worked out at 28%; in experiment [14] it was 6%; in experiment [15] it was 0%; in experiment [16], 26%; in experiment [17], 9%; in [18], 0%. Further, the “%Inh” value in experiment [19] is given as 11%; in [20], 0%.

With `COc1cccc(C2=C(Nc3cccc(C(=O)O)c3)C(=O)NC2=O)c1` [SB-390770], the “%Inh” value in [1] stood at 0%; in experiment [2], 0%; in [3] it was 11%; in experiment [4], 22%; in [5], 0%; in experiment [6] it was 6%. Also, the “%Inh” value in experiment [7] amounted to 0%; in experiment [8], 0%; in experiment [9], 10%; in experiment [10] it was 29%; in [11], 15%; in experiment [12] it was 28%. In addition, the “%Inh” value came out at 100% in experiment [13]; 11% in experiment [14]; 0% in [15]; 0% in [16]; 0% in experiment [17]; 0% in experiment [18]. For the same compound, the “%Inh” value in [19] and in [20] was 0% throughout.

These data come from paper PMC5540273 (PLoS ONE, 2017).
